A selection: hits, their analogues and other compounds. The true share with any hit is near 0.86%.
HIV TAR-Tat: TAR RNA-Tat peptide displacers, HIV-1, primary screen, biochemical, FRET, FAM/TAMRA-labeled Tat | HIV-1 TAR RNA, Tat peptide displacement FRET; active compounds read high | 100,000 tested, 0.6% active | z-score (no concentration beside the values) | AID 1259389, 2018; active = z-score of 3 or more in at least 2 runs
CDC25B CDK2 inh: primary biochemical HTRF screen for blockers of M-phase inducer phosphatase 2 binding to CDK2/cyclin A | 94,000 tested, 0.72% active | z-score (concentration not given with the values) | HTRF CDC25B-CDK2/CyclinA binding, anti-His/anti-Flag; active compounds read high | P30305+P24941; in the data active = z-score above about 3.2
A number is an active result; i = inactive; nt = not tested or not shown.

SMILES | HIV TAR-Tat | CDC25B CDK2 inh
Cc1cccc(N2CSC3=C(C#N)C(c4ccc(F)cc4)CC(=O)N3C2)c1 (stereo not given) | i | 4.1
Cc1ccc(-c2nc3ccccc3o2)cc1N=Cc1cc(Cc2ccccc2)cc(Br)c1O | nt | i
Cc1ccc(-c2cnnc(-n3nc(C)c4c3NC(=O)CC4c3ccc(C(=O)O)cc3)n2)cc1 (stereo not given) | i | i
C=Cc1c(C)/c2[n-]/c1=C\c1[n-]c(c(CC)c1C)/C=c1\[n-]c3c(c1C)C(=O)C(C(=O)[O-])C=3c1[n-]c(c(C)c1CCC(=O)[O-])\C=2.[Cu].[Na+].[Na+] (stereo not given) | 23.1 | nt
C=CCNS(=O)(=O)c1ccc(OC)c(OC)c1 | i | i
O=CC(C=Nc1ccc(Cl)cn1)[N+](=O)[O-] (stereo not given) | nt | 4.3
COC(=O)C1=C(C(=O)OC)SC(=C2C(=S)C(C)(C)Nc3cc(C)ccc32)S1 | i | 13
O=C(Cn1ncc2c1-c1ccccc1OC2)Nc1cccnc1 | i | i
CCN(CC)CCCNC(=O)c1nn(C)c2c1CS(=O)(=O)c1ccccc1-2 | 6.92 | i
CCOc1ccc(/C=C/c2nc(C#N)c(NC)o2)cc1 | i | i
CCc1ccc(C2Nc3cccc4cccc(c34)N2)cc1 | 34.9 | i
Cc1c2c(=O)n(-c3ccccc3)[nH]c2cc(=O)n1Cc1ccco1 | 9.62 | i
CCN1c2cc(C)ccc2-n2cccc2C12CCN(C(=O)NCc1ccc(F)cc1)CC2 | i | nt
COCCn1c(Cc2cccn2C)nnc1SCC(=O)N1CCc2ccccc21 | i | i
CC(=O)Nc1c(C(=O)c2cccs2)oc2ccccc12 | i | i
Cc1nn(-c2nncc(-c3ccc(F)cc3)n2)c2c1C(c1ccc(C(=O)O)cc1)CC(=O)N2 (stereo not given) | 3.66 | i
CCC(O)c1nc2ccccc2n1CCCCOc1ccccc1OC (stereo not given) | i | i
O=C(CN1c2ccccc2NC2=C(C(=O)CCC2)C1c1ccco1)NC1CCCC1 (stereo not given) | i | nt
Cc1cc(C)c(S(=O)(=O)NCCc2csc3nc(-c4ccc(F)cc4)nn23)c(C)c1 | i | nt
Cc1cc(C)cc(Nc2nn3nnnc3c3ccccc23)c1 | i | nt
O=C(O)c1ccnc(-c2cc(C(=O)O)ccn2)c1 | nt | i
COC(=O)c1ccc(N2CSC3=C(C#N)C(c4cccs4)CC(=O)N3C2)cc1 (stereo not given) | i | i
O=C(c1ccc(Cl)c(NC2=NC3CS(=O)(=O)CC3S2)c1)N1CCN(c2ccccn2)CC1 (stereo not given) | i | nt
C=C(C)C(CCC=C(C)C)C12C[C@@H](CC=C(C)C)C(C)(C)C(CC=C(C)C)(C(=O)/C(=C(/O)c3ccc(O)c(O)c3)C1=O)C2=O (stereo not given in full) | 8.3 | nt
O=C(CNC(=O)c1ccco1)OCc1cc(=O)n2nc(C3CCCCC3)sc2n1 | i | nt
SMILES | HIV TAR-Tat | CDC25B CDK2 inh
CC(=O)Oc1cc2c(C(=O)NC3CCS(=O)(=O)C3)c(C)oc2c2ccccc12 (stereo not given) | i | 9.98
COC(=O)c1sccc1NC(=O)Cc1cccs1 | nt | i
C(=C\c1nn2c(-c3ccncc3)nnc2s1)/c1ccco1 | 26 | i
O=c1cc(-c2ccccc2)nc2nc(-c3ccco3)[nH]n12 | 6.53 | i
Cc1cccc(N2CSC3=C(C#N)C(c4ccccc4Cl)CC(=O)N3C2)c1 (stereo not given) | i | i
COc1ccc(-c2noc(NCCCN3CCOCC3)n2)cc1 | i | nt
c1ccc2c(C3Nc4cccc5cccc(c45)N3)cccc2c1 | 8.22 | i
O=C(NC1CCCC1)c1ccc(Cn2c(=O)c3cccn3c3cccnc32)cc1 | i | nt
O=C(CN1C(=O)CSc2ncccc21)NCCCN1CCN(C2CCCCC2)CC1 | i | i
Cc1c(CCOC(=O)C2C3CC4CC(C3)CC2C4)sc[n+]1CC(=O)c1ccc(Br)cc1 (stereo not given) | nt | 9.08
c1cc(CNC2CCCCC2)n(-c2nnc(N3CCCC3)s2)c1 | i | nt
COC(=O)c1sccc1NC(=O)c1cccs1 | nt | 6.7
CC1(C)OC(=O)C(=Cc2ccc(Cl)cc2Cl)C(=O)O1 | nt | 9.23
Cc1csc2nc(CSc3nc4ccccc4s3)cc(=O)n12 | i | i
Cc1ccc(NS(=O)(=O)c2ccc3c(c2)C(C)(C)C(=O)N3C)cc1C | i | nt
CC(C)C(=O)Nc1nnc(SCc2cc(=O)c3ccccc3[nH]2)s1 | i | nt
CN(C)CCCNc1oc(-c2ccc(F)cc2)nc1C#N | i | i
CCOC(=O)C1=C(C(=O)OCC)SC(=C2C(=S)C(C)(C)Nc3cc(C)ccc32)S1 | i | 16.9
Cn1c(=O)c2c(SCC(=O)Nc3ccc4c(c3)OCO4)nc(-c3ccc(F)cc3)nc2n(C)c1=O | nt | i
CC1=C(C(=O)Nc2ccc(Cl)cc2C(=O)NC2CCCc3ccccc32)SCCO1 (stereo not given) | i | nt
Cc1[nH]nc(-c2ccc(S(=O)(=O)Nc3ccc(Cl)cc3F)s2)c1C | i | nt
CCOC(=O)c1ccc(NC2=C(N3CCCCC3)C(=O)c3ccccc3C2=O)cc1 | nt | 17
O=C1/C(=C\c2ccc(O)c(O)c2)Oc2c1ccc(O[C@@H]1O[C@H](CO)[C@@H](O)[C@H](O)[C@H]1O)c2O | 16.1 | nt
Fc1cccc(Nc2c3c(nc4ncnn24)CCC3)c1 | i | nt
CCOC(=O)c1cnn2c1nc(N)c1ccccc12 | nt | i
SMILES | HIV TAR-Tat | CDC25B CDK2 inh
Cc1ccc2[nH]c(=O)c(-c3noc(-c4ccco4)n3)cc2c1 | 28.3 | 10.2
COc1ccc(NC2c3ncccc3C(=O)N2c2ccc(OC)cc2)cc1 (stereo not given) | i | nt
Cc1ccc(-c2nnc3ccc(SCC(=O)N4CCCC4)nn23)cc1 | nt | i
O=C(Nc1ccc(Br)cc1)c1cccc(-n2cnnc2)n1 | i | nt
Cc1cc2n(n1)CCC(=O)N2CCCC(=O)NCc1cccs1 | i | nt
CCOc1ccc(S(=O)(=O)[C@H]2CS(=O)(=O)C[C@@H]2N2CCN(Cc3ccccc3)CC2)cc1 | i | i
O=C(C1CCCN(S(=O)(=O)N2CCOCC2)C1)N1CCN(c2ccc(F)cc2)CC1 (stereo not given) | i | nt
CCOc1cc(CNc2nnn(C)n2)ccc1OCc1ccc(Cl)cc1 | i | nt
Cc1cc2c3c(c1)C1C=CCC1C(C(=O)O)N3CC1CC=CC21 (stereo not given) | nt | i
Cc1cc(=O)oc2cc(O)cc(O)c12 | i | nt
CN(C)C(=O)Nc1ccc2snnc2c1 | i | i
CC(C)Nc1cc(N2CCN(C(=O)c3ccco3)CC2)c2noc3c2c1C(=O)c1ccccc1-3 | 5.57 | i
Nc1cccnc1NC1CCCCC1 | i | nt
O=C(Cn1ncc2c1-c1ccccc1OC2)N1CCCC1 | nt | i
CC(C)c1ccc(C2CC(=O)N3CN(Cc4ccco4)CSC3=C2C#N)cc1 (stereo not given) | i | i
C=CCN1C(=O)/C(=C\c2ccc(OCc3ccc(Br)cc3)c(OC)c2)SC1=S | nt | i
CCNc1cc(N(C)CCO)c2noc3c2c1C(=O)c1ccccc1-3 | i | i
COC(=O)c1ccc(NS(=O)(=O)c2c(C)nc3sc(C)cn3c2=O)cc1 | i | nt
O=C1c2ccccc2-c2onc3c(N4CCOCC4)cc(N4CCOCC4)c1c23 | i | i
Cc1cc(C)cc(NC(=O)CSc2nc(-c3ccccc3)nc3cc(=O)[nH]n23)c1 | i | nt
CCOC(=O)c1c(NC(C)=O)sc2c1CCC(Sc1ccccc1)C2=O (stereo not given) | i | i
Cc1ccc(S(=O)(=O)c2cn(Cc3ccc(F)cc3)c3ccc(F)cc3c2=O)cc1 | i | i
Cc1ccc(S(=O)(=O)Nc2cc(Sc3nc(C)cc(C)n3)c(O)c3ccccc23)cc1 | nt | i
C=CCOc1ccc(C2CC(=O)Nc3c2c(C)nn3-c2nncc(-c3ccc(C)cc3)n2)cc1 (stereo not given) | i | i
O=C(O)c1ccc2c(c1)C1C=CCC1C(c1cccc(F)c1)N2 (stereo not given) | 9.31 | i
CC(C)Cn1cc(NC(=O)NCCCN2CCCC2)c2ccccc2c1=O | i | nt
O=C(OC[C@H]1O[C@H](OC(=O)c2cc(O)c(O)c(OC(=O)c3cc(O)c(O)c(O)c3)c2)[C@H](OC(=O)c2cc(O)c(O)c(OC(=O)c3cc(O)c(O)c(O)c3)c2)[C@@H](OC(=O)c2cc(O)c(O)c(OC(=O)c3cc(O)c(O)c(O)c3)c2)[C@@H]1OC(=O)c1cc(O)c(O)c(OC(=O)c2cc(O)c(O)c(O)c2)c1)c1cc(O)c(O)c(OC(=O)c2cc(O)c(O)c(O)c2)c1 | 26 | nt
CC(C)Cn1cc(NC(=O)NCCCN(C)c2ccccc2)c2ccccc2c1=O | i | 19.5
O=C(NCc1ccc2c(c1)OCO2)Nc1ccc2snnc2c1 | nt | i

Assay outcomes: PubChem BioAssay, Center for Chemical Genomics, University of Michigan
